# From PubChem
# Rows were chosen to be rich in hits. Some 22% of all compounds tested hit in one or more screens of this group.
# CYP2C9 inhib: inhibitors of human CYP2C9 | 96,000 compounds, 20% hits | inhibition, % at 5 µM | P11712 | AID 777 | CYP2C9 Supersomes, luciferin-H conversion, luminescence;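 active = blocking of liver enzyme CYP2C9 beyond about 50% at 5 µM, limit read from the data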
# CYP2C19 inhib: human CYP2C19 inhibition | P33261 | CYP2C19 Supersomes, luciferin-H EGE luminescence, 30 min | inhibition, % at 5 µM | 96,000 compounds, 21% hits | AID 778;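 active = CYP2C19 inhibition above a set limit at 5 µM in the primary screen, cut at about 50% in these data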;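 note: plate controls were negative control wells for no effect and 2.5 mM tranylcypromine positive control for full effect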
# Target sequence (P33261 whole entry, looked up): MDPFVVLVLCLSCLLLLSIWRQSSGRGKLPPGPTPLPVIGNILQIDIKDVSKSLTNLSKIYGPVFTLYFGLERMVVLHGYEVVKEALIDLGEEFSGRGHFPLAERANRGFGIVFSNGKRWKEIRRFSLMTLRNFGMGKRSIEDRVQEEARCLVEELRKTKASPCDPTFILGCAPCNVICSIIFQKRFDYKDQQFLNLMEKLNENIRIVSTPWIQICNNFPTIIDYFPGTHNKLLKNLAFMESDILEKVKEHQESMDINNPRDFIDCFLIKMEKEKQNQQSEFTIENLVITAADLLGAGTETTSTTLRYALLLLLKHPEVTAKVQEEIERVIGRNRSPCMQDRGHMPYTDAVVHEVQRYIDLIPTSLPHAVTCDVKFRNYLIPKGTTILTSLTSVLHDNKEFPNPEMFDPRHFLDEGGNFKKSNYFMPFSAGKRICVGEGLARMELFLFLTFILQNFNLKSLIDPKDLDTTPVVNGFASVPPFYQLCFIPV
# E-sel TNF inh: TNF alpha driven E-selectin expression inhibition; HUVEC TNFa-induced E-selectin immunofluorescence, high content; inhibition, % at 2 µM; 120,000 compounds, 0.71% hits;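 active = inhibition above the batch mean plus 3 SD, and confirmed as a hit on visual image review, cut at about 43% in these data; inconclusive = passes the inhibition cutoff but fails visual image review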;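 note: 0% = TNF-stimulated DMSO wells and 100% = unstimulated control wells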
# cytoskel mod: cytoskeleton assembly modification. HUVEC TNFa F-actin phalloidin imaging, high content. inhibition, % at 2 µM. 91,000 compounds, 0.18% hits. AID 836;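 active = inhibition above the batch mean plus 3 SD and confirmed as a hit by visual image inspection, cut at about 30% in these data, passing the limit was not always enough; inconclusive = above the inhibition threshold but rejected on visual inspection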
# CYP2C9 activ: CYP2C9 (human) activation. P11712. recombinant CYP2C9, luciferin-H conversion, luminescence; hits give high values; factor 1 = untreated enzyme, 0 = blocked. activation factor at 5 µM. 96,000 compounds, 1.4% hits. AID 1024;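 active = activation factor of 2 or more for CYP2C9 at a 5 µM dose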;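 note: 0 = sulfaphenazole-blocked wells and 1 = vehicle-only wells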
# CYP2C19 activ: activators of human cytochrome P450 2C19. recombinant CYP2C19, luciferin-H EGE luminescence; hits give high values; 0 = fully inhibited enzyme, 1 = untreated enzyme. activation factor at 5 µM. 96,000 tested, under 10 active. P33261. AID 1025;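 active = activation factor of at least 2 at 5 µM in the primary screen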;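 note: 0 = wells with 2.5 mM tranylcypromine and 1 = vehicle-only wells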
# Numbers without * were called inactive; ? = inconclusive; . = not tested or not shown.
SMILES,CYP2C9 inhib,CYP2C19 inhib,E-sel TNF inh,cytoskel mod,CYP2C9 activ,CYP2C19 activ
O=C(COC(=O)c1cccnc1Cl)c1ccc(Cl)cc1Cl,-149,66*,.,24,2.5*,0.3
O=C(Nc1ccc(/C=C/c2nc3ccccc3o2)cc1)c1cccc(C(F)(F)F)c1,16,-4,19,-1,0.8,1
CC(=O)N1c2ccccc2C(=O)OC1c1cccnc1 (stereo not given),10,12,4,-42,0.9,0.9
COc1ccc(C(=O)CC(Nc2ccc([N+](=O)[O-])cc2)c2ccc(Cl)cc2)cc1 (stereo not given),78*,67*,-22,-3,0.2,0.3
Cc1ccc([N+](=O)[O-])cc1N/C=C/C(=O)c1ccco1,51*,17,3,-37,0.5,0.8
CCOC(=O)c1c(NC(=O)CSc2nnc3c(n2)[nH]c2ccc(F)cc23)sc(C(C)=O)c1C,76*,64*,-27,22,0.2,0.4
CCCN1CCC(NC(=O)Nc2ccc(OC)c(OC)c2)CC1,1,4,-2,11,1,1
CCCCC(=O)Nc1ccccc1C#N,.,.,-23,.,.,.
CCc1ccccc1NC(=O)CSc1nc(-c2ccccc2)nn1C(=O)c1cccc([N+](=O)[O-])c1,74*,76*,4,2,0.3,0.2
Cc1cc(=O)oc2cc(OCC(=O)NCc3cccnc3)ccc12,2,6,-12,-14,1,0.9
Cc1ccc(NC(=S)Nc2ccc(Br)cc2)cc1,16,89*,11,-1,0.8,0.1
CC(OC(=O)C1COc2ccccc2O1)C(=O)N(C)c1ccccc1 (stereo not given),.,.,-3,.,.,.
CC(=O)Nc1cccc(NC(=O)C2CC(=O)N(c3ccc(C)cc3)C2)c1 (stereo not given),68*,72*,-7,33,0.3,0.3
CCOc1ccc(C(=O)N2CCC(C(=O)c3ccc4c(c3)OCCO4)CC2)cc1,55*,85*,-19,-10,0.4,0.2
CCOc1ccc(CN2CCC(C(=O)N3CCN(c4ccccc4F)CC3)CC2)cc1OC,-4,-15,.,.,1,1.2
Cc1c(Cl)cccc1NC(=O)c1cc(C2CC2)on1,-20,84*,.,5,1.2,0.2
CCCCc1noc2c1/C(=N\O)CC(c1ccccc1)C2 (stereo not given),77*,48,-18,4,0.2,0.5
CCCC(C)C(=O)Nc1ccncc1 (stereo not given),.,.,-13,-2,.,.
CCOC(=O)N1CCN(S(=O)(=O)c2cc(Br)cnc2N)CC1,94*,95*,.,6,0.1,0.1
Cc1cc(C)n2ncc(C(=O)NCc3ccc(Cl)cc3)c2n1,44,75*,-3,-2,0.6,0.2
CCOC(=O)c1c(C)[nH]c(C(=O)COC(=O)c2[nH]c(C)c(C(C)=O)c2C)c1C,17,24,-6,16,0.8,0.8
CCCC(=O)N1CCN(c2ccc(NC(=O)c3cc4ccccc4o3)cc2Cl)CC1,82*,81*,23,-7,0.2,0.2
Cn1nnnc1SCC(=O)NC(=O)Cc1ccccc1,4,27,-4,-7,1,0.7
COc1cc2c(cc1OC)C1=C(C#N)CN(C3CCCCC3)CN1CC2,52*,68*,10,-4,0.5,0.3
COc1ccc(-c2nn(CC(=O)N(C)C)c(=O)c3ccccc23)cc1,11,6,.,-7,0.9,0.9
SMILES,CYP2C9 inhib,CYP2C19 inhib,E-sel TNF inh,cytoskel mod,CYP2C9 activ,CYP2C19 activ
Cc1nnc(SCC(=O)NCc2ccc3c(c2)OCO3)[nH]c1=O,68*,2,-33,.,0.3,1
CCOc1ccc2nc(NS(=O)(=O)c3ccc4c(c3)n(C)c(=O)n4C)sc2c1,98*,44,5,-11,0,0.6
Cc1ccnc(SCc2cc(=O)c(OC(=O)c3ccc(S(=O)(=O)N4CCCC4)cc3)co2)n1,.,.,12,.,.,.
CCn1c2ccccc2c2cc(C3C(C#N)=C(N)Oc4n[nH]c(COC)c43)ccc21 (stereo not given),59*,35,-23,-1,0.4,0.6
O=S(=O)(c1ccccc1)N1N=C(c2cccs2)CC1c1ccc(Br)cc1 (stereo not given),52*,21,-32,-6,0.5,0.8
CCC/C(=N/NC(=O)c1ccc2c(c1)OCO2)c1cccs1,.,.,13,.,.,.
O=C(NCc1ccc(F)cc1)C1CCN(S(=O)(=O)N2CCCCC2)CC1,7,-8,-19,10,0.9,1.1
Cc1ccc(CS(=O)(=O)Cc2ccc(C(=O)NCc3cccnc3)o2)cc1,36,76*,.,-4,0.6,0.2
CCc1nnc(NC(=O)CSc2nnc(Cc3ccccc3)n2Cc2ccccc2)s1,43,28,-9,-3,0.6,0.7
CN1CCCC(OC(=O)c2ccc3c(c2)OCCO3)C1 (stereo not given),-18,-6,-4,-14,1.2,1.1
CN(C)c1oc(COc2ccccc2F)nc1C#N,42,92*,-4,-11,0.6,0.1
COc1cc(C)c(C)cc1S(=O)(=O)N1CCCCC1c1cccnc1 (stereo not given),24,81*,-20,1,0.8,0.2
CCCNS(=O)(=O)c1ccc(NC(=O)c2ccccn2)cc1,85*,57*,-22,-7,0.1,0.4
COC(=O)c1cccc(COC(=O)c2cccnc2SC)c1,-3,41,-26,5,1,0.6
COc1cccc(C(=O)CSc2nc3ccccc3n2CC(=O)N2CCOCC2)c1,68*,17,-21,.,0.3,0.8
Cc1ccc(C=Nc2ccc(N(C)C)cc2)o1,44,52*,.,14,0.6,0.5
COc1ccc(NC(=O)c2ccc(C)cc2Cl)c([N+](=O)[O-])c1,-259,35,3,17,3.6*,0.7
O=C(c1cc2nc(-c3ccco3)cc(C(F)(F)F)n2n1)N1CCN(Cc2ccccc2)CC1,64*,47,-2,2,0.4,0.5
COCCNc1nc2ccccc2nc1NS(=O)(=O)c1ccc(C)cc1C,98*,24,-2,-2,0,0.8
O=C(c1ccc(Br)o1)N1CCN(c2ccccn2)CC1,77*,90*,-8,-1,0.2,0.1
CCCc1cc(=O)[nH]c(SCCCCN2C(=O)c3ccccc3C2=O)n1,.,.,3,.,.,.
CCCCN(C)C(=O)C(Cc1ccccc1)NS(=O)(=O)c1ccc2c(c1)CCC(=O)N2 (stereo not given),30,19,.,15,0.7,0.8
O=C1c2[nH]nc(-c3ccccc3O)c2C(c2ccc(F)cc2)N1Cc1ccco1 (stereo not given),97*,84*,-2,10,0,0.2
CCCOC(=O)C(C)n1c(-c2ccccc2)nc2ccccc2c1=O (stereo not given),18,6,-12,-27,0.8,0.9
S=C(c1c[nH]c2ccccc12)N1CCOCC1,.,.,-3,.,.,.
CCC(=O)NC(Nc1ccccn1)(C(=O)OC)C(F)(F)F (stereo not given),.,.,-12,.,.,.
CCOC(=O)c1c(C)[nH]sc1=S,14,8,.,-12,0.9,0.9
N/C(=N\c1nc(C(F)(F)F)cc(=O)[nH]1)Nc1ccc(Cl)cc1,.,.,-20,.,.,.
Cc1cccc(C2NS(=O)(=O)N=C2N)c1 (stereo not given),-19,-6,-4,-11,1.2,1.1
